For 82 molecules, activation results are on record in PubChem BioAssay AID652017 (The Scripps Research Institute Molecular Screening Center, 2013).

Structures are written as SMILES. The campaign covered roughly 370,000 compounds. About 3,800 (1%) were called active. This is one part of a sample in which actives are shown more often than they occur. A number with no mark means an inactive call. Rule as the data show it: active = activation above about 7.8%; inactive = the rest.

The nature of the assay: SMARCA2 (BRM) function activators, primary screen, cell-based, luminescence, high throughput (AID 652017).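 Also: 0% = vehicle wells and 100% = reference activator wells.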 To be noted: MG213 cells, MMTV-luciferase reporter, dexamethasone, overnight; at 9.1 µM; hits give high values. In general terms: In a reporter assay the amount or activity of a reporter protein is the signal.
In the case of `CO/N=C/CC(=O)c1ccc(OC)cc1`, the activation is 4.21%.

As for `CCc1nn(-c2cc(Oc3cccc4ccccc34)nc(-c3ccccc3)n2)c(N)c1C#N`, the activation is 0.3%.

In the case of `COc1ccc(N2CCN(CCNS(=O)(=O)c3ccc([N+](=O)[O-])cc3)CC2)cc1`, the activation is -3.04%.

In the case of `O=S(=O)(c1ccccc1)N1CCC(c2nc3ccccc3o2)CC1`, the activation is -4.23%.

Regarding `O=C(CSc1nc2ccccc2s1)N=Nc1c(O)[nH]c2ccccc12`, the activation was -2.44%.

`O=C(CCC(=O)c1cccs1)NC1CCCCCC1`: the activation was -4.41%.

Regarding `O=C(COC(=O)CNC(=O)c1ccco1)Nc1ccc(F)cc1`, the activation was -3.14%.

Consider `Cn1c(-c2ccc(C(F)(F)F)cc2)cc2onc(-c3ccccc3)c2c1=O`, for which the activation was 5.26%.

With `FC(F)(F)c1cccc(-c2cc3ccccc3nc2N2CCCC2)c1`, the activation was 0.37%.

For `N[C@@H](Cc1ccccc1)C(=O)N1CCC[C@@H]1C(=O)N1CCC2CCN(S(=O)(=O)c3ccccc3)CC21` (some centres not stated), the activation is -1.95%.

On to `Cn1nc(C(F)(F)F)c2cc(NC(=O)OCC(C)(C)C)sc21`, for which the activation was 7.24%.

As to `N#Cc1ccccc1OC[C@@H](O)CN1CCC(C(O)(c2ccccc2)c2ccccc2)CC1`, the activation was -4.74%.

Consider `COC(=O)Cc1c(C)c2ccc(OCC(=O)NCc3ccc4c(c3)OCO4)cc2oc1=O`, for which the activation was 2.31%.

Regarding `Cc1cc(OC(=O)c2ccc(OC(C)C)cc2)c([N+](=O)[O-])c(=O)[nH]1`, the activation was -2.6%.

As to `COc1ccc(C(=O)Nc2sc(C)c(C)c2CN2CCOCC2)cc1`, the activation was 8.14% (active).

As for `O=C(NCC1CCCO1)c1cc2c(s1)CCCC2` (configuration not stated), the activation is 10.9% (active).

Turning to `CSc1ccc(CNCCN2CCOCC2)cc1`, the activation was -0.08%.

On to `CC(=O)c1ccc(NC(=O)c2sc3nc4n(c(=O)c3c2C)CCCCC4)cc1`, for which the activation was 9.72% (active).

As for `Cn1cccc1/C=N/NC(=O)c1ccc(OC(F)(F)C(F)F)cc1`, the activation is 8.72% (active).

For `Cc1cc(NC(=O)CSCc2nc(-c3cccc(Cl)c3)oc2C)no1`, the activation is -4.35%.

Turning to `C[C@H](NC(=O)c1ccccc1Cl)C(=O)OCCOc1cccc(Cl)c1`, the activation is -0.67%.

Regarding `Cc1cc(C)n(C(=O)CCNC(=O)c2ccccc2Cl)n1`, the activation was 0.01%.

For the molecule `COc1ccc(-c2ccc3nnc(SCC(=O)Nc4ccc(NC(C)=O)cc4)n3n2)cc1`, the activation is -0.74%.

`Cc1nc2cc(S(=O)(=O)C(F)(F)F)ccc2s1`: the activation is 5.28%.

As to `CCOC(=O)CCCNC(=O)COC(=O)c1cc(Br)c(Br)s1`, the activation was -1.12%.

Consider `O=C(CCCc1ccccc1)NCc1ccccc1`, for which the activation was 8.27% (active).

As to `Cc1cc(C)cc(-c2nnc(SCC(=O)NC3CC3)o2)c1`, the activation is 2.96%.

Consider `COCC1CCN(C(=O)C2CCC(=O)N(CC3CCCCC3)C2)CC1` (configuration not stated), for which the activation was -3.22%.

Turning to `O=C1CCC2(CCC(c3ccc(Cl)cc3)CC2)N1CCO` (configuration not stated), the activation was -3.07%.

As to `Clc1ccc(-n2c(SC/C=C/c3ccccc3)nnc2-c2ccco2)cc1`, the activation was -3.27%.

For the molecule `CCC(=O)c1c[nH]c(C(=O)NCC2CCCO2)c1` (configuration not stated), the activation is 1.33%.

Regarding `Cn1c(SCC(=O)c2ccccc2)ncc(C(=O)Nc2ccc(F)cc2)c1=O`, the activation was -2.22%.

For `CCCCOc1ccc(Cl)cc1CSc1nncn1N`, the activation was 1.44%.

Turning to `O=C(C1CCCN1S(=O)(=O)c1ccccc1)N1CCc2ccccc2C1` (configuration not stated), the activation is -4.12%.

As for `O=C(CSc1c2c(nc3ccc(Cl)cc13)CCCC2)NCc1ccco1`, the activation was 3.79%.

Consider `CCOC(=O)c1sc2nc(CSc3ccccc3)[nH]c(=O)c2c1C`, for which the activation was 9.98% (active).

As for `Clc1ccc(-n2c(COc3ccccc3)nnc2SCc2nc3ccccc3[nH]2)cc1`, the activation is -4.61%.

As for `O=C(c1cccc(C(F)(F)F)c1)N1CC[C@H]2[C@H](CCCN2Cc2cc(F)cc(F)c2)C1`, the activation was -1.61%.

As to `O=C(c1c[nH]c2ccccc12)N1CCC(Oc2cccnc2)CC1`, the activation was 3.83%.

Take `NC(=O)c1oc2ccccc2c1NC(=O)CS(=O)(=O)c1ccccc1`: the activation is -2.91%.

As to `CCCCn1nnnc1C(c1ccccc1)N1CCN(c2ccccc2OC)CC1` (configuration not stated), the activation is -1.13%.

With `COc1cccc(C(=O)Oc2cc(C)[nH]c(=O)c2[N+](=O)[O-])c1`, the activation is 0.69%.

`O=C(OCC(=O)c1cccs1)C1=COCCO1`: the activation is 8.48% (active).

Regarding `O=C(NCCC1=CCCCC1)C1CCN(S(=O)(=O)c2ccc(Cl)s2)CC1`, the activation is -6.89%.

With `COc1ccc(C(=O)OCCN(C)C2CN(Cc3cn(Cc4cccc(C)c4)nn3)S(=O)(=O)C2)cc1OC` (configuration not stated), the activation was -0.46%.

With `CCOc1ccc(N(CC(=O)Nc2c(C)n(C)n(-c3ccccc3)c2=O)S(=O)(=O)c2ccc(Cl)s2)cc1`, the activation is 3.83%.

As to `CCOC(=O)[C@@]12CN(C(=O)OC(C)(C)C)CC=C1N(Cc1ccc(OC)cc1)C(=O)[C@H]2CC(=O)NCc1ccc(OC)c(OC)c1`, the activation is -2.13%.

As to `CN(CCc1ccccc1)C(=O)Cn1nc(-c2ccccc2)ccc1=O`, the activation is -2.33%.

On to `COc1ccc(-c2cc(-c3nnc(SCc4ccc([N+](=O)[O-])cc4)n3N)[nH]n2)cc1`, for which the activation is -5.07%.

As to `CC1CCCCN1C(=O)CCS(=O)(=O)Cc1ccccc1` (configuration not stated), the activation is -2.25%.

On to `Cc1cc(Br)ccc1NC(=O)CCCOc1cc(=O)n(C)c2ccccc12`, for which the activation is -2.55%.

Regarding `CCc1cc2c(=O)c(-c3nc4ccccc4n3C)c(CCCC(=O)O)oc2cc1OC(=O)C(C)(C)C`, the activation is -2.32%.

Consider `CC(C)(C)C(=O)CSc1nc2ccccc2o1`, for which the activation is 8.4% (active).

As to `N/C(=N\OC(=O)CCC1CCCCC1)c1ccccn1`, the activation is 3.7%.

Take `COc1cccc(NS(=O)(=O)c2ccc(-c3coc(C)n3)cc2)c1`: the activation was -3.45%.

For the molecule `COc1cccc(CNC(=O)C2CCCN(c3nc4ccccc4o3)C2)c1OC` (configuration not stated), the activation was -3.99%.

Take `COc1ccc(Cl)cc1NC(=O)CN(C)CC(=O)Nc1ccc2c(c1)OCO2`: the activation is -3.2%.

As to `COC(=O)c1cc(S(=O)(=O)N2CCN(c3ccccc3C)CC2)cn1C`, the activation is -6.95%.

Take `Cc1nc2ccc(NC(=S)N3CCC(C)CC3)cc2nc1C`: the activation is 7.91% (active).

For the molecule `COc1ccnc(NC(=S)N2CCN(c3ncc(C(F)(F)F)cc3Cl)CC2)c1`, the activation was -3.61%.

With `CN(C)C(=S)N=c1ssc(=S)n1Cc1ccco1`, the activation was 8.22% (active).

Turning to `CC(C)CCC(C)NC(=O)c1ccc2nccnc2c1` (configuration not stated), the activation is 0.02%.

For `COc1ccccc1-c1sc2ccccc2c1-c1ccc(Br)nc1`, the activation was -0.09%.

`COC(=O)[C@H](CC(C)C)NS(=O)(=O)c1c(F)cccc1F`: the activation was -3.1%.

Regarding `CC(C)CNc1cccc2c1S(=O)(=O)N(Cc1cn(Cc3ccccc3C(F)(F)F)nn1)Cc1ccccc1O2`, the activation was -2.65%.

On to `COc1ccc(CCN2C(=O)CC(N3CCC(C(N)=O)CC3)C2=O)cc1OC` (configuration not stated), for which the activation was -1.41%.

As to `O=C1Cc2cc(S(=O)(=O)Nc3cccc(F)c3)ccc2N1`, the activation was 9.16% (active).

For the molecule `COc1ccc(N(CC(=O)Nc2ccc(C)cc2C)S(=O)(=O)c2ccccc2[N+](=O)[O-])c(OC)c1`, the activation was -0.94%.

Take `Cc1c(C=O)n(C)n(-c2ccccc2)c1=O`: the activation was 1.03%.

Consider `CSc1ncc(C(=O)NCCCc2ccccc2)c(C)n1`, for which the activation is -0.15%.

For `CCc1ccc(NC(=O)N2CCc3ccccc3C2)cc1`, the activation is 7.91% (active).

In the case of `O=C(Nc1ccc2nccnc2c1)c1ccco1`, the activation is 9.43% (active).

Regarding `Cc1nn(Cc2ccc(F)cc2)c(C)c1NC(=O)c1noc2c1CCc1ccccc1-2`, the activation is -4.67%.

For `Cc1c(C(C)c2ccccc2O)[nH]c2ccccc12` (configuration not stated), the activation is -2.39%.

For the molecule `Cc1cccc(NC(=S)N2CCC(c3nc4ccccc4s3)CC2)c1`, the activation was -2.82%.

For the molecule `CCC(=O)Nc1ccc2c(c1)C(=O)N(C)[C@H]1CC[C@H](CC(=O)NCCOC)O[C@@H]1CO2`, the activation was -1.86%.

In the case of `CCCCc1ccc(NC(=S)N2CCCC(CO)C2)cc1` (configuration not stated), the activation is 15% (active).

Regarding `COc1ccc(-c2csc(Cc3nc(O)cs3)n2)cc1`, the activation is 16.8% (active).

For the molecule `CCCOc1ccc(Oc2c(Cl)cnn(Cc3cccc4ccccc34)c2=O)cc1`, the activation was -0.93%.

As for `CN1[C@H](Cc2ccccc2)COc2cccc(N3CCSCC3)c2S1(=O)=O`, the activation was 0.97%.

Consider `CCC1CCC/C1=N\NC(=O)c1ccc(Cl)cc1` (configuration not stated), for which the activation is 10.3% (active).

`Cc1ccc(-c2nc3ccc(Br)cn3c2Cc2ccccc2C(F)(F)F)cc1`: the activation was 8.44% (active).
